TDP1 cell CPT: qHTS for Inhibitors of human tyrosyl-DNA phosphodiesterase 1 (TDP1): qHTS in cells in presence of CPT | chicken DT40 Tdp1-/-;hTDP1 cells + 20 nM CPT, ATP luminescence, 48 h | Potency, µM (series often up to 46.2 µM), for inactives: at the highest dose activity change, negative = growth inhibition, actives largely listed as inhibitors | actives 12% (n = 420,000) | AID 686979, 2013; also: potency is read from the fitted curve at half-maximal effect; % is scaled to controls: 0 for no effect and ±100 for the full control effect; nearly all actives have a fitted effect of over 55% in size
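Chicken DT40 Tdp1-/- cells stably complemented with human TDP1 were seeded at 400 cells/well in medium containing 20 nM camptothecin, exposed to pin-transferred compounds, and grown at 37 °C for at least 48 hr. Viability was read as ATP luminescence.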
IL1B secr inh: qHTS for Inhibitors of Inflammasome Signaling: IL-1-beta AlphaLISA Primary Screen | activity change, % at 57.5 µM | THP-1 LPS/ATP IL-1B secretion, AlphaLISA, 16 h; active compounds read low | actives 4.7% (n = 360,000); in the data active = activity change below about -50%; inconclusive = mostly about -30% to -49%; also: % is scaled to controls: 0 for no effect and ±100 for the full control effect
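Secreted IL-1B measured by AlphaLISA bead assay after 16 h compound exposure of THP-1 cells; compounds (final up to 57.5 uM) added 1 h before LPS (250 ng/mL) and ATP (1.25 mM) stimulation; lower signal means less secretion.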
DRD3 agonist: qHTS of D3 Dopamine Receptor Agonist: qHTS; D(3) dopamine receptor (Homo sapiens), P35462; D3R DiscoveRx beta-arrestin cells, luminescence, 90 min; max activation, %; actives 0.58% (n = 410,000); AID 652048, 2013; in the data active = max activation above about 30%; also: 0% is about no effect
Target sequence (P35462 whole entry, looked up): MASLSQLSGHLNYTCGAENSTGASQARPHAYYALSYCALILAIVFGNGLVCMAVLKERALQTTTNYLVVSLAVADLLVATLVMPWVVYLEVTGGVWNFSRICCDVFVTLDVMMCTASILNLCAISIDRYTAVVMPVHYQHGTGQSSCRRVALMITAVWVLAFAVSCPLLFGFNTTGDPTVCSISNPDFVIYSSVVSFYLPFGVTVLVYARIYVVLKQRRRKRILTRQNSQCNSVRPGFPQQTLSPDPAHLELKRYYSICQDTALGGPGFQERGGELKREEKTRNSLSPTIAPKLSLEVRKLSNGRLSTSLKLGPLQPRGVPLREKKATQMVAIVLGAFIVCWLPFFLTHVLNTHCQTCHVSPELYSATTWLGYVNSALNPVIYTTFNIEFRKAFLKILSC
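Agonist mode: compounds and dopamine controls were applied to plated cells for 90 min at 37 degrees C after an overnight attachment at 1500 cells/well. Luminescent read-out followed 30 - 60 minutes at room temperature with DiscoveRx detection reagent.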
DT40 TDP1 no CPT: qHTS for Inhibitors of human tyrosyl-DNA phosphodiesterase 1 (TDP1): qHTS in cells in absence of CPT; DT40 Tdp1-/- hTDP1 cells, no CPT, ATP luminescence, 48 h; Potency, µM (highest dose often 46.2 µM), for inactives: at the top dose activity change, negative = growth inhibition, most hits filed as inhibitors; AID 686978, 2013; actives 15% (n = 420,000); also: potency is read from the fitted curve at half-maximal effect; % is scaled to controls: 0 for no effect and ±100 for the full control effect; nearly all actives have a fitted effect of over 55% in size
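Camptothecin absent (DMSO only). Human TDP1-complemented DT40 knockout cells, 400 cells/well, 37 °C for minimum 48 hr; ATP measured via CellTiter-Glo, 30 min dark incubation, luminescence.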
ClpP mod: qHTS Assay for Activators of ClpP; AID 651965, 2013; Potency, µM (highest dose often 57.5 µM), for inactives: at the top dose activity change, negative = active; purified B. subtilis ClpP, FRET peptide cleavage, 20 min; actives 1.9% (n = 340,000); active = well fitted falling curve with a large enough effect; inconclusive = small, poorly fitted or top-dose-only effect; inactive = no such curve, though single readings can be large or run the other way; also: potency is read from the fitted curve at half-maximal effect; the source files actives as falling curves though it sought activators and does not explain the sign; nearly all actives have a fitted effect of over 65% in size
Target sequence (P80244 whole entry, looked up): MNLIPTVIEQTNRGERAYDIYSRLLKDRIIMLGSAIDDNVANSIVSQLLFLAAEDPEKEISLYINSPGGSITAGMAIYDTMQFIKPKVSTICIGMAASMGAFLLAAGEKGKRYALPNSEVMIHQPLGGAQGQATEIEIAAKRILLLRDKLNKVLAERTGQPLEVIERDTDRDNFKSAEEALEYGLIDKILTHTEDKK
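Purified B. subtilis ClpP, 10 microg/mL final in Tris/HCl pH8 with KCl, BSA, glycerol and Tween-20, cleaved an Abz/nitrotyrosine-quenched decapeptide. Fluorescence (ex 320, em 430) was read at 0 and 20 min at room temperature. Delta was normalized to 5.8 microM ADEP and DMSO/no-enzyme controls.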
D3 antag: qHTS of D3 Dopamine Receptor Antagonist: qHTS | AID 652054, 2013 | D3R cells, DiscoveRx beta-arrestin luminescence, antagonist mode; active compounds read low | max response, negative = inhibition, % | actives 2.5% (n = 360,000); in the data active = max response below about -50%; inconclusive = no clear call, values can overlap the other calls; also: % is scaled to controls: 0 for no effect and ±100 for the full control effect
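Cells plated overnight at 1500 cells/well, then exposed to library compounds with dopamine controls for 90 minutes at 37 degrees C. DiscoveRx reagent added for 30–60 minutes at room temperature; luminescence read, quantitative HTS format.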
* = called active by the depositor; i = inactive; ? = inconclusive; · = no result given. In the library only some 21% were active in any assay of this set; here they are far more common. Unless noted, calls follow the shape of the dose curve; as a rule, active = well fitted inhibition curve with a large enough effect; inconclusive = small, poorly fitted or top-dose-only effect; inactive = flat fitted curve, though single readings scatter.

SMILES | TDP1 cell CPT | IL1B secr inh | DRD3 agonist | DT40 TDP1 no CPT | ClpP mod | D3 antag
CC(=O)C1=C(C)NC(SCC(N)=O)=C(C#N)C1c1ccco1 (stereo not drawn) | 26% | -12 | -19 | 20% | · | -7
O=C1C(=Cc2ccccc2Cl)CCc2ccccc21 | -74% | ? | -6 | ? | -2% | ?
CCOCCCn1c(C)nc2c(c1=O)c1nc3ccccc3nc1n2-c1ccc2c(c1)OCCO2 | ? | 17 | 3 | ? | 0% | -13
CN(C(=O)CSc1nc2ccc(NC(=O)c3ccco3)cc2s1)c1ccccc1 | 18µM* | · | -4 | 23µM* | 0% | ·
O=S(=O)(Nc1cccnc1)c1ccc(Br)c2ccccc12 | -14% | 15 | -6 | -24% | 1% | ?
CCN(CC)S(=O)(=O)c1cc(C(=O)Nc2ccncc2)ccc1Cl | 23µM* | -56* | -12 | 16µM* | -1% | -14
Cc1[nH]c2ccccc2c1C(C[N+](=O)[O-])c1ccco1 (stereo not drawn) | ? | 4 | -3 | ? | · | 12
COc1ccc(CCNc2nc(SCc3ccccc3Cl)nc3ccccc23)cc1OC | 8.2µM* | · | 9 | 4.6µM* | -1% | ·
Cc1ccc(S(=O)(=O)NC(=O)NC2CCCCCCC2)cc1 | 13% | · | 4 | 5% | · | ·
CCN(CC)C(=O)Cn1c(=O)n(Cc2ccc(F)cc2)c(=O)c2sccc21 | 9.2µM* | 4 | -16 | ? | · | 0
COc1ccc(CC(=O)N(c2ccccc2)c2nc(C)cs2)cc1 | 18µM* | ? | 2 | 13µM* | 4% | 0
CCc1c(C)c2ccc(O)c(CN3CCN(c4ccccc4)CC3)c2oc1=O | 15µM* | · | -19 | 21µM* | 4% | ·
O=C(C1CCC1)N1CCc2cc(S(=O)(=O)N3CCN(c4ccccc4)CC3)ccc21 | -29% | · | 3 | -20% | 2% | ·
COc1cc(C2C3C(=O)N(c4ccccc4)C(=O)C3ON2c2ccccc2)cc(OC)c1OC (stereo not drawn) | 6% | 17 | 4 | -3% | 1% | 19
CCCCNC(=O)C(C#N)c1nc2ccccc2nc1N1CCN(Cc2ccc3c(c2)OCO3)CC1 (stereo not drawn) | -6% | 0 | -15 | -7% | -2% | -20
CCOC(=O)N1CCN(c2cc(NCCC(=O)O)c3c4c(onc24)-c2ccccc2C3=O)CC1 | ? | -64* | -7 | ? | 0% | -77*
Oc1cccnc1Sc1cccc(C(F)(F)F)c1 | -40% | 12 | -3 | ? | · | 3
Cc1n[nH]c(=O)c2c(NC(=O)CSc3nnc(-c4ccncc4)n3C)oc(C)c12 | -2% | -9 | 4 | -11% | 32µM* | 6
Cc1cccc(CN2CCN(CC(=O)O)C2=O)c1 | 2% | 0 | -1 | -2% | 1% | -109*
CCSc1ncc(Cl)c(C(=O)N2CCN(c3ccccc3OC)CC2)n1 | 3.3µM* | · | 3 | 4.1µM* | 0% | ·
CC(=O)Nc1ccc(S(=O)(=O)N(C)CC(=O)OC2CCCCC2=O)cc1 (stereo not drawn) | -2% | 18 | 3 | -4% | 1% | 4
Cc1nn(-c2ccccc2)c(N)c1N=Nc1ccc(Cl)cc1 | ? | -76* | 8 | ? | · | 2
Oc1ccc(C[C@@H](CN2CCC[C@@H]2CN2C(=S)NC[C@@H]2Cc2ccccc2)N2C[C@H](Cc3ccccc3)N(CCc3ccccc3)C2=S)cc1 | 16µM* | -17 | -19 | 18µM* | -2% | -15
CCOc1ccc(OCCC(=O)OCC(=O)N2CCN(S(=O)(=O)c3ccc(C)cc3)CC2)cc1 | 15µM* | -73* | 1 | 15µM* | 2% | -12
Cc1ccc(CSc2nnc([C@@H](N)C(C)C)o2)cc1 | · | · | -12 | · | 2% | ·
SMILES | TDP1 cell CPT | IL1B secr inh | DRD3 agonist | DT40 TDP1 no CPT | ClpP mod | D3 antag
O=C(Nc1ccc(N2CCN(C(=O)c3cccs3)CC2)c(Cl)c1)c1cccnc1 | ? | -79* | -10 | ? | 1% | 31
CC1Cc2ccccc2N1C(=O)CSc1nc2ccccc2s1 (stereo not drawn) | ? | -16 | 0 | ? | -4% | 11
COc1cc(CNn2c(C)n[nH]c2=S)cc(Br)c1OCc1ccc(F)cc1 | 2% | 9 | -5 | -2% | -10% | -8
CCOc1ccc(Br)cc1CNCc1cccnc1 | -14% | -13 | -3 | -1% | -3% | -19
CC(C)NC(=O)NC(=O)CSc1nnc(COc2ccccc2F)n1C(C)C1CC2CCC1C2 (stereo not drawn) | 10µM* | -52* | -19 | 10µM* | 0% | -13
O=C(CSc1nc2ccccc2n1Cc1cccc(F)c1)NCc1ccccc1 | ? | · | -10 | ? | -2% | ·
Cc1cccc(N2CCN(C(c3ccccc3)c3nnc(-c4ccccc4Cl)o3)CC2)c1C (stereo not drawn) | 21µM* | · | 3 | ? | -1% | ·
Cc1ccc(NC(=S)N2CCC(NC(=O)c3ccco3)CC2)cc1C | -9% | 2 | -6 | -2% | · | -19
N/C(=N\OC(=O)COc1ccc2ccccc2c1)c1ccccn1 | -1% | -58* | 1 | -10% | 0% | 9
Cc1ccc(N(CC(=O)NCCc2ccccc2C)S(=O)(=O)N(C)C)cc1 | -20% | · | -8 | ? | -3% | ·
C=CCn1c(O)c(N=NC(=S)Nc2cccc(C)c2)c2ccccc21 | 2.1µM* | -6 | -10 | 1.8µM* | 0% | -22
